Several values for one entry are separate records, joined by “and”; a condition that tells them apart may be missing. Equal values may be shown once. About 2,000 (36%) of roughly 5,500 compounds were called active. Another 18% or so got no clear call; they are omitted. Cut-off read from the data, not from the text of the source: active = normalized growth mostly below about 0.91 (no sharp cut-off); inconclusive = no clear call, values can overlap the other calls; inactive = mostly above about 0.92. The list shows a part of the results.
Test: chemical genetic growth profiling, strain panel (AID 1159580);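 note: tested at 20 µM; growth read once vehicle control cultures reached saturation at 30 °C; 1 = growth at the plate median or of vehicle wells; lower values mean less growth of the strain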
Conditions: growth OD

Measured: normalized growth

C=CCc1ccc(OC(=O)c2ccccc2)c(OC)c1
inactive: S. cerevisiae deletion strains, locus YBR021W, strain FUR4, active compounds read low 1 | S. cerevisiae deletion strains, locus YBR229C, strain ROT2, active compounds read low 0.99 | S. cerevisiae deletion strains, locus YCL029C, strain bik1, active compounds read low 0.973 | S. cerevisiae deletion strains, locus YDL035C, strain GPR1, active compounds read low 0.916 | S. cerevisiae deletion strains, locus YDL074C, strain BRE1, active compounds read low 0.923 | S. cerevisiae deletion strains, locus YDL101C, strain DUN1, active compounds read low 0.974 | S. cerevisiae deletion strains, locus YDL134C, strain PPH21, active compounds read low 0.95 | S. cerevisiae deletion strains, locus YDL185W, strain tfp1, active compounds read low 0.998 | S. cerevisiae deletion strains, locus YDL192W, strain arf1, active compounds read low 0.928 | S. cerevisiae deletion strains, locus YDR101C, strain arx1, active compounds read low 0.919 | S. cerevisiae deletion strains, locus YDR150W, strain NUM1, active compounds read low 0.997 | S. cerevisiae deletion strains, locus YDR162C, strain NBP2, active compounds read low 0.947 | S. cerevisiae deletion strains, locus YDR318W, strain mcm21, active compounds read low 0.939 | S. cerevisiae deletion strains, locus YDR388W, active compounds read low 0.979 | S. cerevisiae deletion strains, locus YDR502C, strain sam2, active compounds read low 0.944 | S. cerevisiae deletion strains, locus YER110C, active compounds read low 1.03 | S. cerevisiae deletion strains, locus YER155C, strain BEM2, active compounds read low 0.969 | S. cerevisiae deletion strains, locus YER167W, strain BCK2, active compounds read low 0.939 | S. cerevisiae deletion strains, locus YGL078C, strain dbp3, active compounds read low 0.956 | S. cerevisiae deletion strains, locus YGL086W, strain mad1, active compounds read low 0.933 | S. cerevisiae deletion strains, locus YGL248W, strain PDE1, active compounds read low 0.971 | S. cerevisiae deletion strains, locus YGR078C, strain PAC10, active compounds read low 0.974 | S. cerevisiae deletion strains, locus YGR135W, strain pre9, active compounds read low 0.965 | S. cerevisiae deletion strains, locus YGR252W, strain gcn5, active compounds read low 0.993 | S. cerevisiae deletion strains, locus YHR030C, strain SLT2, active compounds read low 1 and 0.914 | S. cerevisiae deletion strains, locus YHR079C, strain IRE1 (second series), active compounds read low 0.988 | S. cerevisiae deletion strains, locus YHR079C, strain IRE1, active compounds read low 0.931 | S. cerevisiae deletion strains, locus YHR094C, strain hxt1, active compounds read low 0.988 | S. cerevisiae deletion strains, locus YHR129C, strain ARP1, active compounds read low 0.985 | S. cerevisiae deletion strains, locus YHR200W, strain rpn10, active compounds read low 0.952 | S. cerevisiae deletion strains, locus YIL066C, strain RNR3, active compounds read low 0.973 | S. cerevisiae deletion strains, locus YIL073C, strain SPO22, active compounds read low 1.08 | S. cerevisiae deletion strains, locus YIL125W, strain kgd1, active compounds read low 0.966 | S. cerevisiae deletion strains, locus YIR030C, strain dcg1, active compounds read low 0.983 | S. cerevisiae deletion strains, locus YJL095W, strain BCK1, active compounds read low 0.918 and 0.973 | S. cerevisiae deletion strains, locus YJL134W, strain LCB3, active compounds read low 1 | S. cerevisiae deletion strains, locus YJL168C, strain set2, active compounds read low 1 | S. cerevisiae deletion strains, locus YJL187C, strain SWE1 (second series), active compounds read low 0.954 | S. cerevisiae deletion strains, locus YJR043C, strain POL32, active compounds read low 0.936 | S. cerevisiae deletion strains, locus YJR066W, strain TOR1, active compounds read low 0.954 | S. cerevisiae deletion strains, locus YKL009W, strain mrt4, active compounds read low 0.925 | S. cerevisiae deletion strains, locus YKL068W, active compounds read low 0.979 | S. cerevisiae deletion strains, locus YKL085W, strain MDH1 (second series), active compounds read low 0.981 | S. cerevisiae deletion strains, locus YKL085W, strain MDH1, active compounds read low 0.981 | S. cerevisiae deletion strains, locus YKR001C, strain vps1, active compounds read low 0.908 | S. cerevisiae deletion strains, locus YLR039C, strain RIC1, active compounds read low 0.958 | S. cerevisiae deletion strains, locus YLR058C, strain SHM2, active compounds read low 0.952 | S. cerevisiae deletion strains, locus YLR102C, strain apc9, active compounds read low 0.996 | S. cerevisiae deletion strains, locus YLR268W, strain sec22, active compounds read low 0.965 | S. cerevisiae deletion strains, locus YLR330W, strain CHS5, active compounds read low 0.983 | S. cerevisiae deletion strains, locus YLR371W, strain rom2, active compounds read low 0.985 | S. cerevisiae deletion strains, locus YLR418C, strain cdc73, active compounds read low 0.935 | S. cerevisiae deletion strains, locus YML016C, strain PPZ1, active compounds read low 1 | S. cerevisiae deletion strains, locus YML032C, strain rad52, active compounds read low 0.926 | S. cerevisiae deletion strains, locus YML124C, strain tub3, active compounds read low 0.977 | S. cerevisiae deletion strains, locus YMR078C, strain ctf18, active compounds read low 0.978 | S. cerevisiae deletion strains, locus YMR223W, strain ubp8, active compounds read low 0.967 | S. cerevisiae deletion strains, locus YMR263W, strain SAP30, active compounds read low 0.998 | S. cerevisiae deletion strains, locus YMR307W, strain GAS1, active compounds read low 1.2 | S. cerevisiae deletion strains, locus YNL067W, strain RPL9B, active compounds read low 0.969 | S. cerevisiae deletion strains, locus YNL128W, strain TEP1, active compounds read low 0.992 | S. cerevisiae deletion strains, locus YNL153C, strain GIM3, active compounds read low 1.02 | S. cerevisiae deletion strains, locus YNL183C, strain NPR1, active compounds read low 0.933 | S. cerevisiae deletion strains, locus YNL233W, strain BNI4, active compounds read low 0.979 | S. cerevisiae deletion strains, locus YNL250W, strain rad50, active compounds read low 1.03 | S. cerevisiae deletion strains, locus YNL271C, strain bni1, active compounds read low 0.994 | S. cerevisiae deletion strains, locus YNL298W, strain CLA4, active compounds read low 0.95 | S. cerevisiae deletion strains, locus YNL307C, strain MCK1, active compounds read low 0.961 | S. cerevisiae deletion strains, locus YNR052C, strain pop2, active compounds read low 0.998 | S. cerevisiae deletion strains, locus YOL006C, strain TOP1, active compounds read low 0.779 | S. cerevisiae deletion strains, locus YOL012C, strain htz1 1.51 | S. cerevisiae deletion strains, locus YOL147C, strain pex11, active compounds read low 0.964 | S. cerevisiae deletion strains, locus YOR061W, strain CKA2, active compounds read low 0.986 | S. cerevisiae deletion strains, locus YOR069W, strain VPS5, active compounds read low 0.994 | S. cerevisiae deletion strains, locus YOR136W, strain idh2, active compounds read low 0.977 | S. cerevisiae deletion strains, locus YOR144C, strain elg1, active compounds read low 0.981 | S. cerevisiae deletion strains, locus YOR231W, strain MKK1, active compounds read low 0.915 | S. cerevisiae deletion strains, locus YOR316C, strain cot1, active compounds read low 0.985 | S. cerevisiae deletion strains, locus YPL256C, strain CLN2, active compounds read low 0.925 | S. cerevisiae deletion strains, locus YPR119W, strain clb2, active compounds read low 0.971 | S. cerevisiae deletion strains, locus YPR141C, strain kar3, active compounds read low 0.991 | S. cerevisiae deletion strains, locus YPR163C, strain tif3, active compounds read low 0.943 | S. cerevisiae deletion strains, locus YPR167C, strain met16, active compounds read low 0.943 | S. cerevisiae deletion strains, strain wtn01, active compounds read low 0.906 | S. cerevisiae strains, strain wild type, active compounds read low 0.93
active: S. cerevisiae deletion strains, locus YLR113W, strain HOG1, active compounds read low 0.841 | S. cerevisiae deletion strains, locus YOR184W, strain ser1, active compounds read low 0.571
